# In the library only some 2.6% were active in any assay of this set; here they are far more common.
# Ba/F3 V617F tox: lowers viability of Ba/F3 cells expressing EpoR and JAK2V617F; 220,000 compounds, 1.1% hits; AID 1446; inhibition, % at 5.6 µM; ATP luminescence;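 active means inhibition above the campaign mean plus 3 SD over all tested compounds, cut at about 24% in these data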;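 further: cytokine-independent growth of Ba/F3 cells driven by EpoR plus mutant JAK2; 0% = DMSO-treated cells and 100% = JAK inhibitor I control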
# IEC-6 cytotox: counter-screen for KLF5 inhibitors: cytotoxicity in IEC-6 cells; inhibition, % at 5 µM; AID 1825; 290,000 compounds, 0.78% hits; IEC-6 cytotoxicity, luminescence viability;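 further: 0% = plate median of test compound wells and 100% = cytotoxic reference compound wells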
# BaF3 tox: reduces parental Ba/F3 cell viability, JAK2V617F counter-screen; CellTiter-Glo ATP luminescence; inhibition, % at 5.6 µM; 220,000 compounds, 1.1% hits;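 active means inhibition above a per-campaign cutoff, the mean inhibition of all tested compounds plus 3 SD, cut at about 27% in these data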;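 further: 0% = DMSO wells and 100% = JAK Inhibitor I control wells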
# FID counter: counter-screen for HCV NS3 helicase inhibitors: DNA intercalator displacement; DNA fluorescent intercalator displacement, fluorescence; inhibition, % at 7.9 µM; 290,000 compounds, 0.17% hits; in the data active means inhibition above about 37%;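 further: 0% = vehicle and 100% = reference compound; higher means more ethidium bromide displaced from hairpin DNA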
# KLF5 inhibitor: kruppel-like factor 5 inhibition. AID 1700. inhibition, % at 5 µM. DLD-1 KLF5 promoter-luciferase reporter, luminescence. 290,000 compounds, 0.23% hits;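 active means inhibition above a per-plate limit of that plate's mean compound inhibition plus 3 SD, cut at about 60% in these data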;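 further: 0% = DMSO wells and 100% = LY294002 at 200 µM; higher means less KLF5 promoter-driven luciferase light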
# GPR7 antag: blocks human GPR7 receptor signaling | 290,000 compounds, 1.1% hits | GPR7-expressing cells, fluorescence antagonist assay | inhibition, % at 4.4 µM; in the data active means inhibition above about 16%, passing the limit was not always enough;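 further: cells stimulated with the agonist NPW; 0% = agonist with vehicle and 100% = vehicle without agonist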
# Target sequence (P48145 whole entry, looked up): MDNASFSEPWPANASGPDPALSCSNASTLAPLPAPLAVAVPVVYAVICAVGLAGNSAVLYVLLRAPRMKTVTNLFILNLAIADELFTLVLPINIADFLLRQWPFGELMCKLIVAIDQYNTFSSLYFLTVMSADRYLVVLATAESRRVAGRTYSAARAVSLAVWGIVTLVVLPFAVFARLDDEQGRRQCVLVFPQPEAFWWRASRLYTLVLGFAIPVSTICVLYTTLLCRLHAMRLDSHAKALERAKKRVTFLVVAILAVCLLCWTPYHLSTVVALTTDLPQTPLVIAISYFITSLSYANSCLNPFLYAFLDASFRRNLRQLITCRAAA
# GPR7 antag conf: confirmation of human GPR7 antagonists; shares compounds with GPR7 antag; GPR7-expressing cells, calcium fluorescence antagonist mode; inhibition, % at 4.4 µM; 2,400 compounds, 52% hits; AID 1952; in the data active means inhibition above about 24%;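 further: stimulated with the GPR7 agonist NPW; 0% = agonist plus vehicle and 100% = vehicle alone without agonist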
# MCHR1 antag: counter-screen for GPR7 antagonists: antagonists of human MCHR1; MCHR1-expressing cells, fluorescence antagonist assay; inhibition, % at 4.4 µM; shares compounds with GPR7 antag; 2,400 compounds, 62% hits;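 further: 0% = vehicle with agonist and 100% = vehicle without agonist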
# The depositor's hits bear a star; nt = not tested or not shown. Unless noted, no stated cut-off is given here; in the data, active means inhibition above about 22%; inactive means the rest.
SMILES,Ba/F3 V617F tox,IEC-6 cytotox,BaF3 tox,FID counter,KLF5 inhibitor,GPR7 antag,GPR7 antag conf,MCHR1 antag
O=C(c1cccc(C(F)(F)F)c1)C1CCCN(C(=O)CCn2cnnn2)C1 (configuration not stated),-2,1,-2,-5,-8,-3,nt,nt
O=C(CCNC(=O)c1ccc(Br)cc1)NCC1COc2ccccc2O1 (configuration not stated),nt,5,nt,-13,-48,-1,nt,nt
O=C(N/N=C/c1ccccc1)c1n[nH]c2c1CCCC2,1,6,2,-5,-81,-1,nt,nt
Cc1cc(C)c(CSc2ncc(-c3ccc([N+](=O)[O-])cc3)[nH]2)c(C)c1,0,4,5,13,-15,42*,68*,83*
COc1ccc(NC(=O)c2ccc3c(c2)OCCO3)cc1OC,nt,2,nt,-12,-88,-4,nt,nt
O=C(Nc1ccc(OC(F)(F)F)cc1)Nc1cccnc1,3,2,-1,-3,-54,22*,4,30*
CN(CC(O)Cn1c2ccccc2c2ccccc21)S(C)(=O)=O (configuration not stated),2,7,5,-9,-16,0,nt,nt
COC(=O)CNC(c1ccccc1)c1cc(Br)ccc1NC(=O)OCc1ccccc1 (configuration not stated),-5,-6,1,-12,-62,-13,nt,nt
Cc1cccc2c1NC(=O)C2(c1ccc(O)cc1)c1ccc(O)cc1,-3,2,2,-17,22,67*,79*,49*
O=C(NCCCN1CCOCC1)c1cc2c(s1)-c1ccccc1OC2,nt,0,nt,23,-3,12,nt,nt
COC(=O)c1ccc(-c2nc3cc(N)ccc3o2)cc1,-5,4,2,-2,-30,61*,-12,18
NS(=O)(=O)c1ccc(CCNC(=O)CCS(=O)(=O)c2ccc(Br)cc2)cc1,nt,2,nt,-6,-21,-4,nt,nt
CCC(C)(C)c1ccc(Oc2cccc(C(=O)O)c2)cc1,-1,0,-4,-24,-173,-6,nt,nt
COc1ccc(C(=O)N(C(C)C)C(C)C)c(OC)c1,-2,-1,6,-4,-16,25*,14,8
CCOC(=O)/C=C(\C)Sc1cc(=O)oc2ccccc12,4,3,6,-13,-14,5,nt,nt
Cc1cccc(N(CC(=O)N2CCCC2)S(=O)(=O)c2ccccc2)c1,-2,-4,0,-8,-5,23*,-11,1
Nc1c(C(=O)NCc2ccc3c(c2)OCO3)c2nc3ccccc3nc2n1CCCN1CCOCC1,2,9,2,2,-1,23*,49*,51*
CC(=O)N1CCN(CC(=O)Nc2ccc3c(c2)CCC3)CC1,-4,-9,4,-13,1,23*,-10,-1
S=C(Nc1ccc(Br)cc1)N1CCn2cccc2C1c1cccnc1 (configuration not stated),-1,-4,8,-12,8,-1,nt,nt
CCn1c(=S)[nH]c2nc3c(cc2c1=O)CCCC3,0,4,-1,-9,-23,4,nt,nt
O=C(Nc1ccc(NC(=O)c2ccccc2)nc1)c1ccncc1,-4,-9,3,1,-40,3,nt,nt
c1ccc2c(c1)OC(CCCN1CCCCC1)c1ccccc1S2 (configuration not stated),16,3,12,38*,-13,25*,33*,54*
NC(=O)c1c(N)sc2c1CCCC2,-3,-1,7,-6,-22,23*,1,17
N#Cc1ccsc1NC(=O)CN1CCN(c2ccc(O)cc2)CC1,-1,2,13,0,-21,-3,nt,nt
Cc1nnc(NCc2n[nH]c(=O)c3ccccc23)c2ccccc12,-2,5,3,-9,-14,22*,6,-7
Cc1cc(N2CCCCC2)nc(NCc2ccccc2)n1,7,21,8,14,26,84*,73*,89*
